# Giardia FBPA inh – qHTS Assay for Inhibitors of Fructose-1,6-bisphosphate Aldolase from Giardia Lamblia; purified Giardia FBPA; A8B2U2; Potency, µM (series often up to 59.6 µM), without a hit: at the highest dose activity, negative = inhibition, actives largely listed as inhibitors; hit rate 0.71% among 290,000; note: nearly all actives have a fitted effect of over 55% in size
# Target sequence (A8B2U2 whole entry, looked up): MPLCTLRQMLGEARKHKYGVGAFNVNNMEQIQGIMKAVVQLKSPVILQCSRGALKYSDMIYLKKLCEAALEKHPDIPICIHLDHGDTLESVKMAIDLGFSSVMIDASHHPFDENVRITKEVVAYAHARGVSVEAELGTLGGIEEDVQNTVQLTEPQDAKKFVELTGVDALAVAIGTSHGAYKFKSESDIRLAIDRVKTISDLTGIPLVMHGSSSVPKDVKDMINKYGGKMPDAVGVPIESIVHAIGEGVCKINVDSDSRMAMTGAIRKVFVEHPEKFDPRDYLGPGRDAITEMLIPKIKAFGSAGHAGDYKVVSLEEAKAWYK
#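 40 nM FBPA preincubated 10 min at RT with compound (up to 57.5 uM final), then substrate plus GAPDH/TPI/NAD/arsenate coupling and diaphorase/resazurin added. Fluorescence read after 20 min at RT, 525/598 nm.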
# AmpC detergent – qHTS Inhibitors of AmpC Beta-Lactamase (assay with detergent). P00811. hit rate 0.041% among 370,000. AID 485294, 2010. AmpC hydrolysis of nitrocefin, absorbance 480 nm, 0.01% Triton. Potency, µM (doses to about 114 µM), without a hit: top-dose activity change, negative = inhibition, hits mostly inhibitors;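 note: 0% = no-compound wells and -100% = no-enzyme wells; nearly all actives have a fitted effect of over 25% in size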
# Target sequence (P00811 whole entry, looked up): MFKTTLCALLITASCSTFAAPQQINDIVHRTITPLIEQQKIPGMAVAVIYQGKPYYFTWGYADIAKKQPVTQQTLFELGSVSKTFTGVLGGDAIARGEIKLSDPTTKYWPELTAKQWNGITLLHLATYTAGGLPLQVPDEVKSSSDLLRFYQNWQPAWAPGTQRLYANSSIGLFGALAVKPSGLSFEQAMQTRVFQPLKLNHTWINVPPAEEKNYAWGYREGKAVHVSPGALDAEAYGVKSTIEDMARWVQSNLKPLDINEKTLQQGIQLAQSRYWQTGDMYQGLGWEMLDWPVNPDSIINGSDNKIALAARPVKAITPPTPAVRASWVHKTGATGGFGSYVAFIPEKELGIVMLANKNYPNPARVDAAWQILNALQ
#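 20 mM phosphate pH 7.0 + 0.01% (detergent screen) or 0.0001% Triton X-100; 5.3 nM AmpC reagent; cpd preinc 15 min RT; nitrocefin (800 uM stock) to start; A480 q20 s × 4 min; Activity was normalised to no-enzyme and no-compound control wells.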
# Sm TGR inh – qHTS Assay for the Inhibitors of Schistosoma Mansoni Peroxiredoxins; Potency, µM (series often up to 114 µM), without a hit: at the top dose activity change, negative = inhibition, actives largely listed as inhibitors; hit rate 3% among 360,000; AID 485364, 2010; Schistosoma mansoni thioredoxin glutathione reductase (TGR), Q962Y6; purified TGR, DTNB reduction, TNB absorbance 405 nm; note: nearly all actives have a fitted effect of over 60% in size
#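 TGR 20 nM + NADPH 100 uM (dispensed conc.), cpd preinc 15 min RT; start with NADPH (500 uM addition) then DTNB (15 mM addition). Kinetic TNB absorbance, 405 nm filter. Four-parameter Hill fit across titration.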
# AmpC inh no detg – qHTS Inhibitors of AmpC Beta-Lactamase (assay without detergent); P00811; AmpC nitrocefin hydrolysis, absorbance 480 nm, 0.0001% Triton; Potency, µM (titrated, usually from 57.1 µM), without a hit: top-dose activity change, negative = inhibition, hits mostly inhibitors; hit rate 0.52% among 330,000;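 note: plate controls were no compound for no effect and no enzyme for full effect; nearly all actives have a fitted effect of over 20% in size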
#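 AmpC (5.3 nM in the dispensed reagent) in 20 mM phosphate pH 7.0 with 0.01% (detergent screen) or 0.0001% Triton X-100 was preincubated with compounds for 15 min at room temperature. Nitrocefin was then added from an 800 uM solution, and hydrolysis was followed at 480 nm.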
# Active calls of the source: *; ? = inconclusive; . = no result given; ! = a repeat was not active; [ ] = another dose, or the depositor's remark. In the library only some 3.6% were active in any assay of this set; here they are far more common. Calls come from the whole dose curve; as a rule, active = well fitted curve in the direction sought with a large enough effect; inconclusive = small, poorly fitted or top-dose-only effect, or another doubt; inactive = no such curve, though single readings can be large; an effect the other way counts as inactive or inconclusive. Unless noted, % is set by controls: 0 for no effect and ±100 for the full control effect; potency is the fitted concentration of half-maximal effect.
SMILES,Giardia FBPA inh,AmpC detergent,Sm TGR inh,AmpC inh no detg
COC(=O)C1Cc2c([nH]c3ccccc23)C(C(C)C)N1 (stereo unspecified),-12.9%,1.9%,?,-4.9%
O=C1CCCN1CCCNC(=S)Nc1ccc(Cl)cc1Cl,0.3%,5.5%,89.1µM*,-32.3%
CC(C)Sc1nc(NCc2ccco2)c2c3c(sc2n1)COC(C)(C)C3,-9.7%,?,22.4µM*,29.6%
COc1ccc(-n2c(O)c(C=NCc3ccc4c(c3)OCO4)c(=O)[nH]c2=O)cc1,2.0%,-2.6%,14.1µM*,-18.7%
COc1ccc(NC(=S)NC(NC(C)=O)C(Cl)(Cl)Cl)c([N+](=O)[O-])c1 (stereo unspecified),-10.5%,-6.7%,-18.6%,-24.6%
Cc1ccccc1-c1nc(CS(=O)CC(=O)N2CCC3(CC2)OCCO3)c(C)o1 (stereo unspecified),5.0%,12.4%,8.91µM*,110.1%
c1ccc(-c2nnc(-c3ccco3)o2)cc1,2.3%,5.7%,5.1%,-25.0%
CCOC(=O)N1CCN(CC(=O)c2ccc3c(c2)CCN3C(C)=O)CC1,-3.3%,-20.5%,20µM*,7.5%
CC12CCC(=O)N1C(C(=O)Nc1cccc(S(=O)(=O)N3CCCCC3)c1)CS2 (stereo unspecified),.,-5.9%,2.1%,-17.7%
O=C(CSc1nnnn1-c1cccc(O)c1)NC1CC1,7.1%,-4.0%,0.2%,2.2%
COc1ccc(C(=O)n2cc(C(=O)c3cc(C)ccc3O)cn2)cc1,8.1%,-10.7%,6.9%,-20.7%
COc1ccccc1CNC(=O)CCC1N=C2c3ccccc3N=C(SCC(=O)Nc3ccc(N(C)C)cc3)N2C1=O (stereo unspecified),.,5.4%,-0.3%,.
Cn1ncc(Cl)c1C(=O)Nc1cccc(Cl)c1,-22.6%,?,44.7µM*,-7.2%
Cc1ccc(S(=O)(=O)C(CNS(=O)(=O)c2ccc(F)c(C(F)(F)F)c2)c2ccco2)cc1 (stereo unspecified),.,0.1%,0.316µM*,.
COc1cccc(OC)c1C1=Nn2c(nnc2-c2ccccc2O)SC1,-0.1%,.,.,.
CCCOc1ccc(NC(=O)C(=O)NCCCn2ccnc2)cc1,-0.4%,-13.5%,-7.9%,-5.3%
O=C1/C(=C\Nc2ccc(OC(F)(F)F)cc2)CCN1c1ncccn1,-10.0%,-2.1%,?,-12.4%
CCCC(=O)N(c1ccc2oc(=O)sc2c1)S(=O)(=O)c1ccccc1,-10.8%,?,2.2%,10µM*
COc1c(Cl)cnn(-c2ccccc2)c1=O,0.1%,-11.8%,-7.6%,-15.5%
Cc1cc(Cl)c(S(=O)(=O)Nc2ccon2)cc1OCC(=O)NC1CCCCC1,4.6%,-0.9%,-5.6%,0.224µM*
O=C(CCl)Nc1ccc(N=Nc2ccccc2)cc1,-11.6%,3.8%,39.8µM*,-24.7%
CCOC(=O)c1ccc(CC(=O)c2ccc(O)c(O)c2O)o1,11.2µM*,3.9%,?,-41.6%
CCOc1ccc(C(C)=O)cc1COC(=O)c1ccc2c(c1)NC(=O)CS2,.,9.6%,11.2µM*,-7.0%
CN(C)CC(=O)c1ccc(-c2ccccc2)cc1,-3.2%,-9.4%,?,-8.9%
CC1=CC(c2ccc(Cl)cc2)n2nc(NS(=O)(=O)c3ccc(C)cc3)nc2N1 (stereo unspecified),-6.9%,2.5%,31.6µM*,-28.7%
SMILES,Giardia FBPA inh,AmpC detergent,Sm TGR inh,AmpC inh no detg
O=C(O)c1ccccc1SSc1ccccc1C(=O)O,-4.7%,-4.6%,-1.9%,-12.6%
CCn1cc(C(=O)NCc2ccco2)c(=O)c2cc(S(=O)(=O)N3CCc4ccccc4C3)ccc21,-3.1%,2.2%,14.1µM*,118.4%
Cc1ccc2nc(CCl)[n+]([O-])c(-c3ccccc3)c2c1,-15.7%,-1.5%,4.47µM*,-19.3%
COc1ccc(NC(=O)C2CCCN(c3ncnc4onc(-c5ccc(F)cc5)c34)C2)cc1 (stereo unspecified),8.0%,0.6%,2.1%,2.6%
COc1ccccc1C1CC(=O)Oc2cc3c(cc21)OCO3 (stereo unspecified),39.7µM*,.,.,.
CC(C)(C)C1=C(C#N)C(c2ccc3c(c2)OCO3)C(C#N)=C(N)O1 (stereo unspecified),?,-10.7%,2µM*,-36.4%
CCCCCCc1c(C)c2ccc(OCC(=O)N3CCC[C@H]3C(=O)O)c(C)c2oc1=O,16.4%,?,-0.5%,48.8%
O=C(CCl)Nc1ccc(-c2ccccc2)cc1,0.4%,2.1%,4.47µM*,-1.0%
CCc1ccc(C(=O)NNC(=O)CN2C(=O)NC(CC)(c3ccccc3)C2=O)cc1 (stereo unspecified),.,?,-3.9%,-24.7%
COc1ccc(C(=O)OCc2cc(C)ccc2C)cc1S(=O)(=O)N1CCCC1,.,-11.0%,-1.6%,49.8%
COc1ccc(-c2nc3c4ccccc4n(CC(=O)Nc4cc(F)ccc4F)c(=O)n3n2)cc1,.,4.2%,8.5%,.
Cc1c(O)nc(SCC(=O)Nc2ccc3c4c(cccc24)CC3)n(-c2ccccc2)c1=O,1.7%,-2.0%,-11.4%,35.5µM*
C/C(=N\NC(=O)c1nn(C)c(C)c1Br)c1cccc(NC(=O)c2ccoc2C)c1,3.0%,?,-2.1%,31.6µM*
CCOC(=O)C1=C(Cc2ccc(C)cc2)C(=O)c2ccccc2C1=O,3.97µM*,-12.3%,8.91µM*,-29.5%
O=C(CSCc1cc(=O)[nH][nH]1)Nc1ccc(F)cc1,-5.7%,?,-1.7%,-48.2%
Cn1nnnc1SCC(=O)Nc1ccc(Br)cc1Cl,-2.3%,?,28.2µM*,-14.5%
Cc1ccc(-c2nc(=S)c3c(n2Cc2ccco2)CC(C)(C)OC3)cc1,-0.1%,-13.8%,-18.5%,0.0%
Cc1ccc(C(=O)Nc2ccc(S(=O)(=O)Nc3cnc4ccccc4n3)cc2)cc1,-21.9%,-19.2%,-13.9%,-34.4%
COCCOC(=O)c1[nH]c2c(c1C)C(=O)CC(c1ccco1)C2 (stereo unspecified),-0.8%,?,44.7µM*,-12.0%
O=C(NCc1ccccc1)c1ccccc1C(=O)c1ncc[nH]1,-10.3%,-0.2%,0.0%,-11.6%
Cc1ccc(CS(=O)(=O)c2cn(CC(=O)N3CCOCC3)c3ccccc23)cc1,.,-1.0%,-1.5%,133.4%
O=C(NCCCn1ccnc1)Nc1ccc(Cl)cc1,.,0.6%,-6.7%,-16.4%
N#C/C(=C/c1ccc(N2CCOCC2)o1)c1ccc(Br)cc1,.,-7.0%,2µM*,45.2%
COc1ccc(Cl)cc1NC(=O)CCc1nnc2ccc(N3CCC4(CC3)OCCO4)nn12,1.6%,1.4%,10.5%,162.5%
CCOC(=O)Nc1nnc(-c2ccccc2OC)s1,-1.0%,2.3%,-3.1%,-14.3%
Cc1ccc(N(Cc2cc3ccc(C)cc3[nH]c2=O)C(=O)c2ccco2)cc1,0.8%,-9.6%,2.24µM*,-27.6%
CCOc1ccc(S(=O)(=O)N(CC(=O)N/N=C/c2ccc(-c3ccc([N+](=O)[O-])cc3)o2)c2ccccc2)cc1,-9.1%,-5.3%,-26.4%,12.6µM*
